Assay results: PubChem BioAssay AID538 (PCMD, 2006)
About 100 (0.16%) of roughly 62,000 compounds were called active. The sample holds actives, similar compounds and a random draw of the others, so the mix is not that of the screen. A number with no mark means an inactive call.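 How the source made its calls: active means inhibition above 20% in each of the two 10-compound mixture wells holding the compound; inactive means the rest.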

Target: Complement C1s subcomponent (Homo sapiens) (UniProt P09871)
Test: complement C1s protease inhibitors, primary screen, biochemical, 10-compound mixtures (AID 538);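 further: 0% = enzyme wells lacking compound mixture and 100% = no-enzyme blank wells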
Conditions: purified C1s, fluorogenic AMC substrate, pooled mixtures; screened at 5 µM (by protocol)

Complement C1s subcomponent (Homo sapiens), sequence (P09871 16-437 limits assumed): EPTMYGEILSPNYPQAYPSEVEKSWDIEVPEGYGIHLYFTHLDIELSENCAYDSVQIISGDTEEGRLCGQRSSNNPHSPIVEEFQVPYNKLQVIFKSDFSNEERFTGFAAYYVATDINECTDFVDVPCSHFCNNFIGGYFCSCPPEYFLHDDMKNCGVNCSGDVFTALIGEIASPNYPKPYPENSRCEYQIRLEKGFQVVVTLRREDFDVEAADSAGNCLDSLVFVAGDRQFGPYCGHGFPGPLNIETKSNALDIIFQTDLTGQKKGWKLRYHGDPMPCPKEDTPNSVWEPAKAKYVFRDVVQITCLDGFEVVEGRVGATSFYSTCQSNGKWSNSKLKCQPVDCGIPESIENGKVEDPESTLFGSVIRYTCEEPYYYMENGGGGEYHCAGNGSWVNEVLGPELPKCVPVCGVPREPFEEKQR
Complement C1s subcomponent (Homo sapiens), sequence (P09871 438-688 limits assumed): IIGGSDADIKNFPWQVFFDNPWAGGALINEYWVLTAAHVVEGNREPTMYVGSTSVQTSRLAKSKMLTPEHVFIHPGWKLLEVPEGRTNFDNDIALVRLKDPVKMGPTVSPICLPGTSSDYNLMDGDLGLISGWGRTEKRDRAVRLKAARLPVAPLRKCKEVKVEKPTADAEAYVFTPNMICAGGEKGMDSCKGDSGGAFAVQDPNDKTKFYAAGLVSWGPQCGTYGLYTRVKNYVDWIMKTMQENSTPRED

Compound | mean inhibition % of two 10-compound mixtures (active compounds read high)
N#Cc1cccc(NC(=O)CCC2CCCC2)c1 | -2.16%
CCCN(CCC)C(=O)C1c2ccccc2Oc2ccccc21 | -0.445%
C=CCn1c(CC(=O)Nc2cccc(OC)c2)nnc1SCC(=O)NC1CCCCC1 | -2.35%
O=C(COc1ccc(F)cc1)N(CC1=CCS(=O)(=O)C1)c1ccccc1 | 4.83%
Cc1ccc(C)c(N2CCN(C(=O)CCc3nc4ccccc4[nH]3)CC2)c1 | 1.21%
Cc1ncn(C23CC4CC(CC(O)(C4)C2)C3)n1 | 0.845%
O=C(NCc1ccco1)c1sc2cccc(F)c2c1Cl | 3.97%
Cc1ncc(CC(=O)n2cc(C(=O)c3cc(Cl)ccc3O)cn2)s1 | 8.66%
CC(=O)Nc1ccc(NC(=O)CN2CCCC(C)C2)c(Cl)c1 (stereo not drawn) | 8.18%
CC(C)COC(=O)c1ccc(NC(=O)C2C3C=CC(C3)C2C(=O)O)cc1 (stereo not drawn) | -22.9%
COC(=O)c1ccc(Oc2nc(NC(C)C)nc(SC)n2)cc1 | -1.35%
CC(C)c1ccc(OCC(O)Cn2cnc3ccccc32)cc1 (stereo not drawn) | -21.9%
CC1OC2C(OC1C)N(S(C)(=O)=O)CCN2S(C)(=O)=O (stereo not drawn) | 6.29%
Cn1c(SCC(=O)Nc2cccc(NC(=O)c3cccs3)c2)nnc1-c1ccncc1 | -18.6%
Cc1ccc(C(=O)N2CCCCCC2)cc1Br | 48.4%
CCC/C(O)=C1\C(=O)CC(C)(C)CC1=Nc1ccccc1OC | 9.67%
COc1ccc(-c2cc3ccc(OCc4nn[nH]n4)cc3oc2=O)cc1 | -281%
CCOC(=O)c1[nH]c2ccc(C)cc2c1N=C(C)N(C)C | -3.15%
Cc1ccc(CNC(=O)C2CC(=O)N(C3CCCCCCC3)C2)cc1 (stereo not drawn) | -34.1%
CSc1cccc(NC(=O)C2CCCN2S(=O)(=O)c2ccc3c(c2)CCC(=O)N3)c1 (stereo not drawn) | -3.33%
CCOC(=O)c1cccc(NC(=O)CCc2c(C)nc3ncnn3c2C)c1 | 2.35%
Cc1ccnc(N2C(=O)c3ccccc3C2Nc2ccc3c(c2)OCCO3)c1 (stereo not drawn) | -33.6%

Compound | mean inhibition % of two 10-compound mixtures (active compounds read high)
COc1cccc(-n2c(SCC(=O)NC3CCCCC3)nc3n[nH]c(C)c3c2=N)c1 | -13.5%
COc1ccccc1Nc1nc(N)nc(CN(C)C2CCCCC2)n1 | -40.1%
Cc1cc(NC(=O)COn2nnc3ccccc32)no1 | 0.88%
CCCCc1nc2ccccc2c(=O)n1NC(=O)c1c(O)c2cccc3c2n(c1=O)CC3 | 4.25%
O=C(NCCCN1CCOCC1)c1cc(-c2ccc(Cl)cc2)on1 | 4.71%
CC(C)(C)C(=O)CCN1C(=O)C2(OCCO2)c2ccccc21 | 10.6%
COC(=O)c1ccc(NC(=O)CSc2nnc(-c3ccncc3)n2C)cc1 | 4.27%
O=C1c2ccccc2C(O)N1Cc1ccccc1 (stereo not drawn) | -43.8%
CC(C)CCNC(=O)C(C)N(C(=O)Cn1nnc(-c2ccc(F)cc2)n1)C1CCCC1 (stereo not drawn) | -3.08%
Cc1cccc(OCC(O)Cn2c(=N)n(CCN3CCOCC3)c3ccccc32)c1 (stereo not drawn) | 3.52%
CCOC(=O)CCc1c(C)c2ccc(OCc3nn[nH]n3)c(C)c2oc1=O | -25%
CCCCCC(=O)Nc1ccc2oc(-c3ccncc3)nc2c1 | -5.25%
Cc1nn(-c2ccccc2)c2[nH]c(C(F)(F)F)cc(=O)c12 | 1.25%
CC(C)c1cc(C(=O)O)on1 | -17.9%
CCCCN(C)C(=O)c1ccc2c(c1)N(CC)C(=O)c1ccccc1S2(=O)=O | 5.62%
O=C(c1cccc(S(=O)(=O)N2CCOCC2)c1)N1CCOCC1 | 13.9%
CCOC(=O)c1nnn(-c2nc(OC)nc(N(C)C)n2)c1-c1ccccc1 | -30.1%
CC(=O)Nc1ccc(S(=O)(=O)N2CCSCC2)cc1 | 10.8%
Cc1cc(C)c(C#N)c(SCc2ccccc2C(=O)O)n1 | -0.765%
CCCn1c(SCC(=O)c2ccc3c(c2)OCCO3)nnc1C(C)C | -7.42%
CCOC(=O)CCC(=O)OCC(=O)NC(C)C1CC2CCC1C2 (stereo not drawn) | -1.13%
O=c1[nH]nc(CSCc2ccccc2Cl)[nH]1 | -7.92%

Compound | mean inhibition % of two 10-compound mixtures (active compounds read high)
Cn1nc(-c2ccc(Cl)cc2)c2cc(C(=O)NCc3ccco3)sc21 | 10.9%
Cc1ccc2c(c1)c1ncn(CCC3=CCCCC3)c(=O)c1n2C | 2.97%
O=S(=O)(CCc1nc2ccccc2o1)c1ccc(Cl)cc1 | 1.62%
COC(=O)c1nc(NC(=O)c2ccc(Cl)cc2)n[nH]1 | 12.2%
COC(=O)c1ccc(S(=O)(=O)c2ccc(C(=O)OC)s2)s1 | -14%
CCOC(=O)C1Cn2c(nc3c(c2=O)C(C)(CC)Cc2ccccc2-3)S1 (stereo not drawn) | -5.78%
COc1cc(C(O)c2nc3ccccc3n2C)cc(OC)c1OC (stereo not drawn) | -4.52%
COc1ccc(CCNC(=O)CN2CCC(n3nnc4cc(F)ccc43)CC2)cc1OC | 2.77%
Cc1ccc(S(=O)(=O)n2nc(OC(=O)C(C)(C)C)cc2N)cc1 | -80.6%
COc1ccccc1NC1=NC2(CCCC2)N=C(N)N1 | -18.3%
COc1cccc(C2/C(=C(/O)c3ccc(F)cc3)C(=O)C(=O)N2CCN(C)C)c1 (stereo not drawn) | 2.55%
COc1ccc(-c2nnc(SCC(=O)NC3CCCCC3)o2)cc1OC | -3.36%
COc1cccc(OCC(=O)Nc2ccccc2C(N)=O)c1 | 16.6%
C=CCn1c(SCC(=O)NC23CC4CC(CC(C4)C2)C3)nc(O)cc1=O | -25.2%
CC(=O)N(Cc1cccs1)C1CCOC(C)(C)C1 (stereo not drawn) | 4.59%
Cc1ccc(OCC(=O)Nc2ccc(-c3nc4ncccc4o3)cc2)cc1 | -66.2%
Cc1cc(N2C(=O)C(=O)/C(=C(/O)c3ccc(Cl)cc3)C2c2cccc(Br)c2)no1 (stereo not drawn) | 11.8%
COc1ccc(C(=O)Nc2c(N)nc(SCC(=O)N3CCC(C)CC3)[nH]c2=O)cc1OC | -31.6%
Cc1c(NC(=O)Nc2ccccc2Cl)sc(=S)n1C | -6.43%
CCCc1cc(=O)n2[nH]c(SCc3ccccc3)nc2n1 | -2.75%
O=C(c1ccc2c(c1)OCO2)N1CCNc2ccccc2C1 | 12.4%
CCCn1c(=O)c2ccccc2n2c(SCC(=O)/C(C#N)=C(\C)N)nnc12 | -0.9%

Compound | mean inhibition % of two 10-compound mixtures (active compounds read high)
Clc1ccc(Cn2ncc3c(NCc4cccnc4)ncnc32)cc1 | 3.33%
CCOC(=O)COc1ccc(Cl)cc1C1NC(=O)NC(C)=C1C(C)=O (stereo not drawn) | -13%
O=C(O)CCSc1nnc(-c2ccccc2)n1-c1ccccc1 | -30.3%
CCOC(=O)n1c(SCC(=O)N(CC)CC)nc2ccccc21 | 12.2%
Cc1c(C(=O)NCC2CCCO2)sc2nc(-c3ccccc3)cn12 (stereo not drawn) | 0.595%
CCCc1cc(=O)[nH]c(SCc2ccc(C#N)cc2)n1 | -9.73%
CCCCc1cc(=O)oc2cc(C)cc(OCc3nn[nH]n3)c12 | -6.89%
CC1CCc2c(sc(NC(=O)c3ccc(Cn4cc(Br)cn4)o3)c2C(N)=O)C1 (stereo not drawn) | -5.95%
COc1ccc(S(=O)(=O)Nc2ccc(S(=O)(=O)N3CCCCC3)cc2)cc1OC | -2.79%
O=C(CCS(=O)(=O)c1cccc2nonc12)NCCc1ccccc1Cl | -46.5%
CC(=O)N1CCN(c2cccc(C)c2C)CC1 | 6.81%
Cc1nc2ccccc2c2oc(C(=O)NCC3CCCO3)cc12 (stereo not drawn) | -97.9%
CCN=C1SC(CC(=O)Nc2ccc(C)cc2)C(=O)N1CC (stereo not drawn) | -15%
Cc1ccc(NC(=O)N2CCC(C(=O)NCc3ccc(F)cc3)CC2)cc1 | 26.6%
O=C(NCC12CC3CC(C1)CC(CNC(=O)N1CCCC1)(C3)C2)N1CCCC1 | 13.6%
Cn1c(=O)c2c(nc(SCC(=O)Nc3ccccc3N3CCCCC3)n2C)n(C)c1=O | -17.6%
COc1ccc(NC(=O)CCNC(=O)Cn2ccc3ccccc3c2=O)c(OC)c1 | 13.2%
COc1ccc(-n2c(SCC(=O)NCc3cccs3)nnc2-c2ccoc2C)cc1 | 1.91%
CCOc1ccc2nc(SC(CC)C(=O)Nc3cc(C)on3)sc2c1 (stereo not drawn) | 2.46%
Cc1nnc(NC(=O)CCC(=O)N2CCC(C)CC2)s1 | 4.7%
O=S1(=O)CCN2C(=N1)SC1=C2CCN(Cc2ccccc2)C1 | 15.2%
O=S(=O)(NCc1ccccn1)c1ccc(Br)s1 | -20.3%

Compound | mean inhibition % of two 10-compound mixtures (active compounds read high)
CN(C)CCCNc1c2c(c(C#N)c3nc4ccccc4n13)CCC2 | 11.8%
COC(=O)c1cccc(NC(=O)CN2CCC(NC(=O)c3cc(OC)c(OC)c(OC)c3)CC2)c1 | -69.7%
CCCCCOC(=O)NCCOC(=O)Nc1ccc(C(=O)OCC)cc1 | 1.11%
COc1nc(OC)nc(N(C)CCO)n1 | -12.5%
CCN(CC)C(=O)CSc1nnc(-c2cnccn2)n1-c1ccc(C)cc1 | 14.1%
CCOC(=O)Cc1csc(NC(=O)CSc2nc(C)cc(=O)[nH]2)n1 | -2.67%
CCOc1ccccc1C1CC(c2ccccc2)Nc2nc(N)nn21 (stereo not drawn) | -0.62%
COc1ccc(Cl)cc1NC(=O)c1oc(C)nc1C | -7.77%
CC(C)Nc1nc(N(c2ccccc2)c2ccccc2)nc(-n2ccnc2)n1 | 9.18%
Cc1ccc(C(=O)N(CN2CCCC2=O)c2ccc(F)cc2)cc1 | 5.52%
CCc1cc(Br)ccc1NC(=O)C1CCCO1 (stereo not drawn) | 4.52%
CCC(C)(C)NC(=O)C(c1cccn1C)N(Cc1ccc(C)cc1)C(=O)Cn1nnc2ccccc21 (stereo not drawn) | -0.485%
O=C(CCc1ccccc1)Nc1ccc(NC(=O)C2CC2)nc1 | 3.19%
CCNC(=O)N1CCNC(=O)C1CC(=O)Nc1ccc(C(=O)OCC)cc1 (stereo not drawn) | -35.7%
Cc1cc(C)cc(NC(=O)N2CCC(NC(=O)c3ccc(F)cc3)CC2)c1 | 3.5%
OC(COc1cccc2ccccc12)CN1CCN(c2ccccn2)CC1 (stereo not drawn) | -2.25%
Cn1c(SCC(=O)N2CCOCC2)nnc1-c1ccc(NC(=O)c2ccccc2F)cc1 | 3.6%
CCCS(=O)(=O)N1CCC(C(=O)NCCCN(C)Cc2ccccc2)CC1 | 2.46%
O=C1CCCC(O)=C1C=NCCc1ccccc1 | 50.4% (active)
CCOc1ccc(-c2nnn(CC(=O)N3CCN(c4ccc(F)cc4)CC3)n2)cc1OCC | -19.4%
